Compound activity from PubChem.
Most compounds without a hit are left out; they make up all but 9.2% or so of the library.
ELG1 genotox: genotoxicity induction in ELG1-luciferase HEK293T cells. HEK293T ELG1-luciferase reporter, luminescence, 16 h. Potency, µM (doses to about 46 µM), for inactives: at the top dose activity change, positive = activation, usual class: activators. hit rate 1.3% among 330,000. AID 504466; further: % of control where 0% means no effect; nearly all actives have a fitted effect of over 60% in size
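Luminescence read-out: rising ELG1-luciferase signal, reflecting elevated ELG1 protein under genetic stress, flags genotoxic compounds. Cells were treated for 16 hr at 37 °C before ONE-Glo detection.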
Rab9 prom act: activates the Rab9 promoter; hit rate 2.8% among 320,000; Huh7 Rab9 promoter-luciferase reporter, luminescence, 24 h; Potency, µM (series often up to 9.22 µM), for inactives: top-dose activation, negative = inhibition, most hits filed as activators; AID 485297; further: % of control where 0% means no effect; nearly all actives have a fitted effect of over 60% in size
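Promoter activation is measured as luciferase luminescence in Huh7 cells stably transfected with a Rab9 promoter–luciferase construct, following 24 h compound exposure at 37 °C and 10 min reagent incubation at ambient temperature.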
SMN2 splice enh: SMN2 splice variant enhancement | HEK293 SMN2-luciferase splicing reporter, luminescence, 30-36 h | Potency, µM (highest dose often 46.1 µM), for inactives: at the highest dose activity change, positive = activation, most hits filed as activators | hit rate 2.8% among 210,000 | AID 1458; further: % of control where 0% means no effect; nearly all actives have a fitted effect of over 55% in size
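qHTS luciferase splicing reporter: luminescence rises when SMN2 exon 7 is included in transfected HEK293 cells. Compound exposure lasted 30-36 h at 37C, with 4.5 mM final sodium butyrate as control, followed by a ONE-Glo read.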
ELG1 DNA repair: ELG1-dependent DNA repair inhibition; hit rate 2.3% among 330,000; Potency, µM (doses to about 46.1 µM), without a hit: at the top dose activity change, negative = inhibition, hits mostly inhibitors; HEK293T ELG1-luciferase reporter, luminescence, 16 h; DNA damage induced by 5-fluorouridine; further: on the % scale 0 is the no-effect control and ±100 the full control effect; nearly all actives have a fitted effect of over 55% in size
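HEK293T cells expressing luciferase-tagged ELG1 (2,000/well) received 5-Fluorouridine plus compound or DMSO for 16 hr at 37 °C. Luciferase was read by ONE-Glo luminescence after 30 min at room temperature.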
FLuc modulator: counter-screen for miR-21 project: firefly luciferase inhibitors or activators | P08659 | Potency, µM (titrated, usually from 57.5 µM), for inactives: at the top dose activity change, negative = inhibition, hits mostly inhibitors | purified FLuc, Km substrates, luminescence inhibition | hit rate 6.9% among 360,000;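 further: plate controls were vehicle for no effect and reference inhibitor for full effect; nearly all actives have a fitted effect of over 55% in size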
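Purified P. pyralis luciferase, 10 nM final, with Km-level 10 uM D-luciferin and 10 uM ATP in 50 mM Tris acetate pH 7.5, 10 mM Mg acetate, 0.01% Tween-20, 0.05% BSA; 6-point qHTS titration about 60 µM downward; luminescence read.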
NPC1 promoter act: activators of NPC1 promoter | Huh7 NPC1 promoter luciferase reporter, 24 h | Potency, µM (highest dose often 9.22 µM), without a hit: at the highest dose activation, most hits filed as activators | hit rate 2.4% among 320,000 | AID 485313; further: % of control where 0% means no effect; nearly all actives have a fitted effect of over 60% in size
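Readout is luciferase luminescence, reflecting NPC1 promoter activation in stably transfected Huh7 cells after 24 h compound exposure at 37 °C in reduced-serum medium with 10% FBS.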
ELG1 FLuc counter: luciferase inhibition in cell-free luciferin readout for ELG1 hits; AID 624247; hit rate 3% among 350; cell-free firefly luciferase luminescence counter-screen, ViewLux; shares compounds with ELG1 DNA repair; Potency, µM (highest dose often 46.1 µM), inactives show at the top dose activity change, negative = inhibition, actives largely listed as inhibitors; further: on the % scale 0 is the no-effect control and ±100 the full control effect
ELG1-Luc inh: human ELG1 repair inhibition, luciferase-tagged ELG1 confirmation. Potency, µM (top dose mostly 46.1 µM), inactives show at the top dose activity change, negative = inhibition, actives largely listed as inhibitors. HEK293T ELG1-luciferase levels, luminescence; cells co-treated with 5-fluorouridine. hit rate 68% among 670. shares compounds with ELG1 DNA repair; further: on the % scale 0 is the no-effect control and ±100 the full control effect; nearly all actives have a fitted effect of over 55% in size
Target sequence (Q96QE3 whole entry, looked up): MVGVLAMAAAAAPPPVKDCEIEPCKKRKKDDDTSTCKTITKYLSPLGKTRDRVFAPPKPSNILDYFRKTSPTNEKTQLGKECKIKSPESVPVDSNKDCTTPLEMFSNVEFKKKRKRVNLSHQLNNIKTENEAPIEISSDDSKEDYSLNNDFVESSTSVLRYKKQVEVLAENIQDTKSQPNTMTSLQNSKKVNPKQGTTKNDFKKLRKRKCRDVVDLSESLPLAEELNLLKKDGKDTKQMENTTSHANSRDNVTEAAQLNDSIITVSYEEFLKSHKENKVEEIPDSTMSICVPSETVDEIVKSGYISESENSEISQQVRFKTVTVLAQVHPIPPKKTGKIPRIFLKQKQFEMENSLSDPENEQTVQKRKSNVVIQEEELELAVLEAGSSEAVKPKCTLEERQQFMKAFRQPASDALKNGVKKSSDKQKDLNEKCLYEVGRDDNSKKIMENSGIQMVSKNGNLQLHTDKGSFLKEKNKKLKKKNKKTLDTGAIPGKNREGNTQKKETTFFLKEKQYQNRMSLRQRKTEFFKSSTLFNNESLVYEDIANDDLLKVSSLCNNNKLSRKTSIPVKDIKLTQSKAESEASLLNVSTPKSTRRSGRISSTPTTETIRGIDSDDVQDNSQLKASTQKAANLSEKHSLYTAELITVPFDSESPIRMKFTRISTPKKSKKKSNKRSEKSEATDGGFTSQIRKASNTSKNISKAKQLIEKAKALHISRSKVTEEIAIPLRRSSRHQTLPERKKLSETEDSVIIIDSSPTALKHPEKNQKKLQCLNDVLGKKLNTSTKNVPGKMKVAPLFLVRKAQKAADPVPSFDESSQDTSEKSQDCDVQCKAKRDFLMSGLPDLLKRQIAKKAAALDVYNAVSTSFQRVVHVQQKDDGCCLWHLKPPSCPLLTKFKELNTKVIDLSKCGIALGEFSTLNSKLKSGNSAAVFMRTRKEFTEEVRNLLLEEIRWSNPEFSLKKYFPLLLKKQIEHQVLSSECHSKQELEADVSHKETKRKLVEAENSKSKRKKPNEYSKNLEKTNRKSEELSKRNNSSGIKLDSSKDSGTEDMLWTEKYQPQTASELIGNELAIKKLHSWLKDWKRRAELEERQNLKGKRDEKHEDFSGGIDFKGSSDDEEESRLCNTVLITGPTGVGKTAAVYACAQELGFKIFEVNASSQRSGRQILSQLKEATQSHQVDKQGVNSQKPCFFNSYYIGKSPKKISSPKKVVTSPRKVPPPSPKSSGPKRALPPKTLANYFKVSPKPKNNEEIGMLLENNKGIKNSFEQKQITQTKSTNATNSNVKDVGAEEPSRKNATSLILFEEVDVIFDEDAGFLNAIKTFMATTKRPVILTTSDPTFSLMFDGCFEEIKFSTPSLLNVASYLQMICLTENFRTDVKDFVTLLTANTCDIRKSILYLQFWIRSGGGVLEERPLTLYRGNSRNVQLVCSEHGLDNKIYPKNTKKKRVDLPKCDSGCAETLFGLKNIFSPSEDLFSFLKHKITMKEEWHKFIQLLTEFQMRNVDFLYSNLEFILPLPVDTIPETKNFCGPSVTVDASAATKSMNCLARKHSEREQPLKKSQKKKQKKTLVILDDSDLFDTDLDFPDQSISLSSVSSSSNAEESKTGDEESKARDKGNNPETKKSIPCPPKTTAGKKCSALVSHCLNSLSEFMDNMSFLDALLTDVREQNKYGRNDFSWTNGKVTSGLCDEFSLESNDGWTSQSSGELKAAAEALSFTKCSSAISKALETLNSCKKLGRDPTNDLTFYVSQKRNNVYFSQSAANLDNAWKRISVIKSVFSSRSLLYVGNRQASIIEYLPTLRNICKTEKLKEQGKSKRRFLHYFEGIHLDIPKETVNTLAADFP
ELG1 MMS Luc: MMS-stimulated human ELG1 repair inhibition, confirmed. AID 624249. shares compounds with ELG1 DNA repair. Potency, µM (top dose mostly 46.1 µM), for the others: at the top dose activity change, negative = inhibition, most hits filed as inhibitors. HEK293T luciferase-tagged ELG1 level, MMS stimulated. hit rate 53% among 670; further: on the % scale 0 is the no-effect control and ±100 the full control effect; nearly all actives have a fitted effect of over 60% in size
ELG1 5-FU: confirmation of ELG1 repair inhibitors: viability with 5FU | Potency, µM (top dose mostly 46.1 µM), for inactives: at the top dose activity change, negative = viability loss, hits mostly cytotoxic | 670 tested, under 10 active | cell viability with 5-FU, ELG1-dependent repair | shares compounds with ELG1 DNA repair;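 further: ELG1-luc HEK293T cells cotreated with 5-fluorouridine at 10 µM final; viability measured 16 h after compound addition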
ELG1 MMS cell: confirmation of ELG1 repair inhibitors: viability with MMS; shares compounds with ELG1 DNA repair; Cell viability with MMS, ELG1-dependent DNA repair; Potency, µM (series often up to 46.1 µM), for inactives: at the highest dose activity change, negative = viability loss, usual class: cytotoxic; hit rate 33% among 670; AID 624251;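 further: ELG1-luc HEK293T cells co-treated with 10 µM MMS; viability read 16 h after compound addition; on the % scale 0 is the no-effect control and ±100 the full control effect; nearly all actives have a fitted effect of over 60% in size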
Cell viab unstim: affects unstimulated cell viability, ELG1 hit counter-screen; shares compounds with ELG1 DNA repair; Potency, µM (titrated, usually from 45.9 µM), for inactives: at the highest dose activity change, negative = loss of viability, usual class: cytotoxic; hit rate 8% among 900; cell viability counter-screen, unstimulated, luminescence;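 further: compound exposure lasted 16 hours before reading; on the % scale 0 is the no-effect control and ±100 the full control effect; nearly all actives have a fitted effect of over 55% in size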
FLuc enzyme: counter-screen for ELG1 repair inhibitors: firefly luciferase inhibition | shares compounds with ELG1 DNA repair | purified firefly luciferase, luminescence counter-screen | Potency, µM (highest dose often 57.5 µM), for the others: at the highest dose activity, negative = inhibition, actives largely listed as inhibitors | hit rate 10% among 350 | AID 624253; further: on the % scale 0 is the no-effect control and ±100 the full control effect
The depositor's hits bear a star; ? = inconclusive; . = no result given. The call rests on the fitted dose curve; in most records, active means well fitted curve in the direction sought with a large enough effect; inconclusive means small, poorly fitted or top-dose-only effect, or another doubt; inactive means no such curve, though single readings can be large; an effect the other way counts as inactive or inconclusive. Potency means the concentration at half of the fitted maximal effect.

SMILES | ELG1 genotox | Rab9 prom act | SMN2 splice enh | ELG1 DNA repair | FLuc modulator | NPC1 promoter act | ELG1 FLuc counter | ELG1-Luc inh | ELG1 MMS Luc | ELG1 5-FU | ELG1 MMS cell | Cell viab unstim | FLuc enzyme
O=C(COc1cccc2cccnc12)Nc1cccc(S(=O)(=O)N2CCCC2)c1 | -2% | -7% | . | ? | -14% | -1% | . | . | . | . | . | . | .
CCOc1ccc(NC(=O)c2ccc(NC(=O)c3ccc(CN4CCOCC4)cc3)cc2)cc1 | ? | -14% | . | 2% | -6% | -2% | . | . | . | . | . | . | .
O=C(Nc1cc(Cl)ccc1Cl)c1ccc(OC(=O)c2ccco2)cc1 | 15% | 5% | -38% | 25% | -3% | 0% | 41% | . | . | . | . | 4% | 5%
N#Cc1cc2c(nc1SCC(=O)Nc1sc3c(c1C#N)CCC3)CCCCCC2 | 0% | 3% | -26% | ? | -1% | 1% | . | . | . | . | . | . | .
CCOCCCNC(=O)c1ccc2nc(-c3ccc(OC)c(OC)c3)c(-c3ccc(OC)c(OC)c3)nc2c1 | -7% | -1% | . | 1.5µM* | -1% | -5% | . | 0.44µM* | ? | ? | ? | ? | .
COc1ccc2c(c1OC)C(=O)N1c3ccccc3C(=O)N(c3ccc(F)cc3)C21 (configuration not stated) | -17% | -10% | -20% | ? | 1% | -2% | ? | 5µM* | 7.9µM* | -2% | ? | ? | -3%
C=C(C)COc1ccc(-c2nc(N)ncc2Oc2ccc(OC)cc2)c(O)c1 | -2% | -5% | -10% | -23% | -18% | -3% | . | . | . | . | . | . | .
Clc1ccc(-c2cnnc(-c3ccccn3)n2)cc1 | 21µM* | . | . | ? | . | . | . | . | . | . | . | -1% | .
COc1ccccc1NC(=O)c1cc2cc3ccc(OC)c(Cl)c3nc2s1 | . | . | . | . | -8% | . | . | . | . | . | . | . | .
COc1cc(-c2cc(C(=O)Nc3ccc(S(=O)(=O)NCc4ccco4)cc3)c3ccccc3n2)cc(OC)c1OC | -6% | -6% | . | 2.6µM* | 2% | -5% | . | 2µM* | 4µM* | ? | -2% | -18% | .
CCOc1ccc(C(=O)c2cn(CC(=O)Nc3cc(OC)cc(OC)c3)c3ccc(F)cc3c2=O)cc1 | . | . | 11% | . | -5% | . | . | . | . | . | . | . | .
COc1ccc(/C=C(/C#N)C(=O)NC2CCCCC2)cc1Br | 1% | 0% | -24% | 17% | -13% | -3% | . | . | . | . | . | . | .
CCN(CC)S(=O)(=O)c1ccc(N2CCOCC2)c(NC(=O)c2cc(-c3ccccn3)nc3ccccc23)c1 | -12% | 1% | -38% | 1.8µM* | -4% | -3% | . | 4.4µM* | 5µM* | -9% | 10µM* | ? | .
Nc1ccc2nc(-c3cccnc3)[nH]c2c1 | 5% | -1% | 3% | 22% | ? | -2% | . | . | . | . | . | . | .
COc1cc(/C=C/C(=O)Nc2ccc3nc4n(c(=O)c3c2)CCCC4)cc(OC)c1OC | -6% | -7% | . | 4.6µM* | -9% | -11% | . | 2.8µM* | 10µM* | ? | -3% | -15% | .
CCCc1cc(C(=O)Nc2cc(OC)ccc2OC)cs1 | 7% | 1% | . | 0% | 19µM* | -5% | . | . | . | . | . | . | .
CC(=O)CSc1cc(C)nc2c(-c3ccccc3)c(C)nn12 | 5% | -8% | . | 17% | -1% | -2% | . | . | . | . | . | . | .
Cn1nc(CC(=O)Nc2ccc3c(c2)CCC3)c2ccccc2c1=O | -7% | -25% | -78% | 0.52µM* | 0% | -25% | -8% | ? | 0.71µM* | -8% | 0.89µM* | ? | -14%
C=CCNC(=S)Nc1c(N)n(C)c(=O)n(C)c1=O | 0% | 0% | . | 1% | 1% | -4% | . | . | . | . | . | . | .
COc1cc(/C=C(\C#N)C(=O)Nc2cccc(C(=O)O)c2)ccc1OCc1ccc(Cl)cc1 | ? | 7% | . | ? | ? | 1% | 51% | . | . | . | . | 11% | 16µM*
Cc1c(C(=O)Nc2ccc(F)cc2)oc2ccc(S(=O)(=O)N3CCC4(CC3)OCCO4)cc12 | -15% | -7% | -47% | 12µM* | 3% | 0% | ? | 7.1µM* | 22µM* | ? | 25µM* | ? | -3%
O=C1c2cc(F)ccc2-n2c1nc1ccccc1c2=O | -8% | -35% | . | 0.18µM* | -7% | -40% | 5% | 20µM* | 1.1µM* | -11% | 1.8µM* | ? | -16%
Cc1ccc(CNC(=O)c2ccc(N3CCC4(CC3)CC(c3ccccc3)=NO4)c(NC(=O)c3ccco3)c2)cc1 | -1% | 0% | . | 1.2µM* | 4% | -8% | . | ? | ? | ? | ? | 1% | .
Cc1c(C(=O)NCc2ccc(F)cc2)sc2nc3n(c(=O)c12)CCC3 | . | . | . | . | -8% | . | . | . | . | . | . | . | .
COC(=O)[C@]1(Cc2ccccc2)N[C@H](CN(C)C(=O)Nc2ccc(Cl)cc2)[C@@H]2C(=O)N(C)C(=O)[C@@H]21 | -1% | . | . | -2% | . | . | . | . | . | . | . | . | .
